Assay results as given in PubChem BioAssay (NCATS).
Results filed as inconclusive are left out. Calls of active or inactive are those of the source. Calls follow the shape of the dose curve; as a rule, active = well fitted cell-killing curve with a large enough effect; inconclusive = small, poorly fitted or top-dose-only effect, or effect the other way; inactive = no such curve, though single readings can be large or run the other way.

Assay: Quantitative High-Throughput drug screen in 47 multiple myeloma cell lines against the NCATS MIPE library collection: KMS21BM_JCRB cell viability assay (AID 1918974)
Settings: ATP luminescence, 48 h; viability: at 45.8 µM unless noted
Outline: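 Luminescent ATP measurement with CellTiter-Glo gives viability, scaled between DMSO-only wells (100%) and media-only wells (0%). Cells, 500 per well, faced library compounds for 48 hours at 37C.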
Potency is read from the fitted curve at half-maximal effect.

SMILES	Potency	viability
Cc1[nH]c(C=C2C(=O)Nc3ccc(S(=O)(=O)Cc4c(Cl)cccc4Cl)cc32)c(C)c1C(=O)N1CCC[C@H]1CN1CCCC1	4.69 µM (active)	
Oc1ccc(C2=Cc3ccc(O)cc3OC2)cc1	2.35 µM (active)	
Cc1ccc(C(=O)Nc2cccc(C(F)(F)F)c2)cc1Nc1nc(-c2cccnc2)nc2c1cnn2C		329% (inactive)
COCCOc1nc(-c2ccc(Cl)c(Cl)c2)n(-c2ccc(NC(=O)CCl)cc2)n1	16.6 µM (active)	
COc1cccc([C@@H](C)NCCCc2ccccc2Cl)c1	16.6 µM (active)	
O=C(O)C=Cc1ccc(O)c(O)c1	13.2 µM (active)	
CCn1c(C(=O)N(C2CC2)C2CC2)cc2c3c(ncn3C)c(Nc3cc(C)n(C)n3)nc21		149% (inactive)
O=C1NC(=O)C(=Cc2cccc(C(F)(F)F)c2)S1	8.33 µM (active)	
CCN(CC)CCOc1ccc(C(=C(Cl)c2ccccc2)c2ccccc2)cc1	18.7 µM (active)	
CO[C@H]1C[C@@H]2CC[C@@H](C)[C@@](O)(O2)C(=O)C(=O)N2CCCC[C@@H]2C(=O)O[C@H]([C@H](C)C[C@@H]2CC[C@H](OCCO)[C@H](OC)C2)CC(=O)[C@H](C)C=C(C)[C@@H](O)[C@@H](OC)C(=O)[C@H](C)C[C@H](C)C=CC=CC=C1C	7.43 µM (active)	
COc1ccc(Cc2nccc3cc(OC)c(OC)cc23)cc1OC		111% (inactive)
